Assay outcomes: PubChem BioAssay, several laboratories
KCC2 mod – modulators of human KCC2 chloride dependent transport; Q9H2X9; KCC2 cells, thallium flux FluoZin-2 fluorescence; B-score of Tl+ flux slope (higher = more flux/activation; lower = inhibition) at 10 µM; 190,000 tested, 2.2% active; AID 1456;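 active means thallium flux slope and its plate-corrected score both differing from the plate sample mean at a set confidence after two filtering rounds, in either direction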;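 further: slope of fluorescence scaled to starting intensity during 10 to 20 s after thallium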
PHOSPHO1 inh – blocks human PHOSPHO1 phosphatase activity | Q8TCT1 | recombinant PHOSPHO1, absorbance phosphatase assay | inhibition, % at 13.3 µM | 290,000 tested, 1.1% active; in the data active means inhibition above about 60%
Target sequence (Q8TCT1 whole entry, looked up): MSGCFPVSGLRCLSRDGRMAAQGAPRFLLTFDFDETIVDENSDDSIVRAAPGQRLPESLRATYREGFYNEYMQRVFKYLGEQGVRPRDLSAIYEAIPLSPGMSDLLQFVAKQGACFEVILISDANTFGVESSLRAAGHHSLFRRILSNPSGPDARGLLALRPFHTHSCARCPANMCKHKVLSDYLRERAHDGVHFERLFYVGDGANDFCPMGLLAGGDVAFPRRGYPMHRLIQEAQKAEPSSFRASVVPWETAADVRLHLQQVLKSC
H9c2 protect – myocardial damage modulation in H9c2 cells; H9c2 cardiomyocytes, H2O2 injury protection, ATPLite, 2 h; AID 588492; 360,000 tested, 0.63% active; protection from H2O2 cell death, % at 20 µM;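 active means compounds giving at least 50% protection of heart cells from peroxide-induced death in the single-dose screen, raw or plate-pattern-corrected value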;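 further: 0% = DMSO wells with peroxide and 100% = DMSO wells without peroxide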
Calb FLC – C. albicans growth modulation with fluconazole. AID 1979. growth inhibition, % (no concentration beside the values). C. albicans CaCi-2 (fluconazole-resistant clinical isolate) + fluconazole, Alamar Blue growth, 48 h. 300,000 tested, 0.57% active;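 active means growth inhibition above about 58% in most replicates, limit read from the data, passing the limit was not always enough; inconclusive means exactly half the replicates above a set limit; inactive means most replicates below a set limit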;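 further: all wells also contain fluconazole at 8 µg/ml as a sub-toxic cotreatment; 0% = median of DMSO wells and 100% = median of geldanamycin control wells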
Efflux pump mplx – antifungal efflux pump inhibition, Nile Red retention | S. cerevisiae Candida pump triplex | inhibition, % at 10 µM | 330,000 tested, 0.44% active | AID 485275;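 active means plate passing quality check with inhibition over a set limit, or well fluorescence over plate mean plus 4 SD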;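 further: Nile Red retained in pooled yeast measured as flow cytometry median fluorescence; 0% = buffer negative control and 100% = Enniatin B positive control; higher means more Nile Red kept so more efflux inhibition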
Cmpd fluor yeast – compound fluorescence in yeast efflux pump counter-screen; fluorescence ratio to DMSO, % at 10 µM; shares compounds with Efflux pump mplx; S. cerevisiae AD/pABC3, flow cytometry; 1,700 tested, 4% active;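 active means fluorescence ratio to DMSO above its plate's cutoff, the plate mean ratio plus 5 SD, cut at about 210% in these data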;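 further: unstained yeast with no Nile Red so the signal is compound autofluorescence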
Mdr1 pump inh – inhibitors of Candida albicans Mdr1 efflux pump | AID 588518 | 1,700 tested, 1% active | inhibition, % at 10 µM | shares compounds with Efflux pump mplx | S. cerevisiae AD/CaMDR1, Nile Red efflux, flow cytometry; in the data active means inhibition above about 26%;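 further: 0% = DMSO vehicle and 100% = reference inhibitor; higher means more Nile Red retained so more efflux inhibition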
Cdr2 pump inh – inhibitors of Candida albicans Cdr2 efflux pump; shares compounds with Efflux pump mplx; S. cerevisiae AD/CaCDR2, Nile Red retention, flow cytometry; Nile Red retention ratio vs DMSO, % at 10 µM; 1,700 tested, 4% active; AID 588520; in the data active means Nile Red retention ratio vs DMSO above about 190%;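 further: higher ratio means more blocking of Cdr2 efflux of the dye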
Cdr1 pump inh – blocks the Candida albicans Cdr1 efflux pump in yeast; 1,700 tested, 1% active; shares compounds with Efflux pump mplx; S. cerevisiae AD/CaCDR1, Nile Red efflux, flow cytometry; AID 588522; inhibition, % at 10 µM;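 active means inhibition above the screen-wide mean plus twice its standard deviation, cut at about 32% in these data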
Starred values were filed as active, the others as inactive; i = inactive; ? = inconclusive; / = no result given. A selection: hits, their analogues and other compounds. The true share with any hit is near 3.3%.

SMILES	KCC2 mod	PHOSPHO1 inh	H9c2 protect	Calb FLC	Efflux pump mplx	Cmpd fluor yeast	Mdr1 pump inh	Cdr2 pump inh	Cdr1 pump inh
O=C(Nc1cc(F)cc(F)c1)c1ccc(NCCc2ccccc2)c([N+](=O)[O-])c1	-0.46	-44	-9	-1	13*	101	0	102	0
Cc1ccccc1S(=O)(=O)Nc1nc2ccccc2nc1N1CCc2ccccc2C1	1.6	7	-8	?	7.5*	93	0	101	0
Oc1ccc(Cl)cc1C=Nc1ccccc1Br	0.29	8	48	-8	0	/	/	/	/
Cc1ncc2c(n1)-c1cc(F)ccc1SC2	/	31	2	5	1	/	/	/	/
Cc1ccc(NC(=O)c2ccc(NCCc3ccccc3)c([N+](=O)[O-])c2)cc1F	0.49	0	-11	-3	0	/	/	/	/
Cc1ccc(OCc2nc3c4c(ncn3n2)-c2ccccc2CC42CCCC2)cc1	0.72	-5	-11	16	0	/	/	/	/
CCc1nnc2n1N=C(c1ccc(OC)cc1)CS2	-0.57	1	1	57	0.8*	91	-1	87	0
Nc1ncc2c(n1)-c1cc(Cl)ccc1SC2	0.92	-15	5	15	0.6*	114	0	112	0
Cc1cc(=O)oc2cc(OC(C(=O)O)c3ccccc3)ccc12 (centres undefined)	/	20	-2	7	1.1*	101	0	87	0
CCCCn1nc(C(=O)N(CC)CC(=O)Nc2c(F)cccc2F)c2ccccc2c1=O	/	/	12	/	0	/	/	/	/
CC(NC(=O)/C=C/c1ccco1)c1nc2ccccc2n1Cc1ccccc1F (centres undefined)	0.98	0	5	3	0	/	/	/	/
O=[N+]([O-])c1cc(/C=N\Nc2ccccn2)ccc1Cl	/	4	-3	-12	0.9*	108	0	197*	0
CC(NC(=O)/C=C/c1ccco1)c1nc2ccccc2n1Cc1c(Cl)cccc1Cl (centres undefined)	0.18	3	2	0	11*	99	0	95	0
CCOc1ccc(-c2nnc3n2N=C(c2ccc(OC)cc2)CS3)cc1	/	29	-6	0	0	/	/	/	/
CCn1cc(C(=O)NCCCN2CCCC2)c(=O)c2cc(S(=O)(=O)N3CCc4ccccc4C3)ccc21	0.14	-5	20	11	1.1*	100	0	102	0
CN(C)C(=S)SCC(=O)Nc1ccc(Cl)cc1Cl	-0.69	-14	0	-9	15*	98	0	94	0
Cc1cccc(C)c1NC(=O)CNC(=O)C(C)N1CCN(c2cccc(Cl)c2)CC1 (centres undefined)	/	/	5	/	0	/	/	/	/
Cc1cccc(S(=O)(=O)Nc2nc3ccccc3nc2Nc2ccc3c(c2)OCO3)c1	-2.4	-24	-9	-2	10.0*	106	0	118	0
O=C(NCCCN1CCCC1=O)c1cccnc1	0.81	-10	7	7	5.9*	95	0	91	0
CCCCN(C)CCCNC(=O)c1cn(CC)c2ccc(S(=O)(=O)N3CCc4ccccc4C3)cc2c1=O	-0.019	9	-29	-3	0	/	/	/	/
Cc1ccccc1OCc1nc2c3c(ncn2n1)-c1ccccc1CC31CCCC1	1.3	-8	-12	-41	34*	89	0	102	0
COc1ccc(CCN(C)C(=O)COc2cccc(-n3cnnn3)c2)cc1OC	/	/	7	/	0	/	/	/	/
Nc1ccc2c3c(cccc13)C(=O)N(c1ccccc1)C2=O	i	8	1	4	/	/	/	/	/
Oc1ccc(Br)cc1C=Nc1ccc2c3c(cccc13)CC2	0.53	-20	87*	-12	3.1*	102	0	116	0
CC(C)CCN1C(=O)c2cccc3c(N)ccc(c23)C1=O	/	/	5	1	0.5*	335*	0	110	0
Nc1ccc2c3c(cccc13)CC2	/	16	10	4	1.8*	122	0	121	0
